From PubChem BioAssay AID2462 (Broad Institute, 2010) come the findings set out here.

Screen size: about 330,000 compounds; about 220 (0.067%) were called active. What follows is part of a selection rich in actives, with near analogues and random picks from the rest. Unmarked numbers belong to inactive results.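 Rule for the calls: active = over half of replicate activation scores above 10%, or exactly half above 10 with the replicate mean above 10; inconclusive = replicate mean below 10 yet half the replicates above 10; inactive = over half of replicates below 10.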

The nature of the test: inducers of caspase signal in A1-primed MEFs – cell-based, luminescence, HTS, A1 inhibitor project, primary screen (AID 2462). The note with it: MEF A1-2A-BIM cells, Caspase-Glo 3/7 luminescence, 3 h; active compounds read high; percent of clofoctol response, vehicle zero; concentration not given here.
With `COC(=O)c1ccc(COc2ccc(/C=N/NC(=O)C(=O)Nc3ccc(OC)cc3)cc2OC)o1`, the caspase activation was 0.365%.

`O=S(=O)(c1ccccc1)N(Cc1cccc(F)c1)c1ccccc1`: the caspase activation was 0.447%.

Turning to `O=C(O)c1cc2ccccc2c(=O)s1`, the caspase activation was 1.64%.

For the compound `Cc1ccc2cc3cc(C(=O)N4CCCCCC4)oc3nc2c1`, the caspase activation is 0.083%.

As for `CCOC(=O)/C(=N\Nc1ccccc1[N+](=O)[O-])c1csc(Nc2ccccc2)n1`, the caspase activation is -0.494%.

As to `Nc1nc(Br)c2ccccc2c1-c1ccc(F)cc1`, the caspase activation was -0.0976%.

As to `O=C(Nc1ccc(Cl)c(Cl)c1)c1ccccc1NC(=O)C1CC=CCC1C(=O)O` (stereo not given), the caspase activation was -2.01%.

`Cc1c(C(=O)NNC(=O)c2ccncc2)oc2ccccc12`: the caspase activation is -1.06%.

Consider `O=[N+]([O-])/C=C/c1ccc2c(ccn2Cc2ccccc2)c1`, for which the caspase activation was 9.93% (active).

Turning to `COc1cc2c(cc1OC)C(C(=O)Nc1cc(C)c(OC)c(C)c1)CC(=O)N2` (stereo not given), the caspase activation is 0.803%.

For the compound `CCCc1cc(C(=O)Nc2ccc(Cl)cn2)cs1`, the caspase activation is -8.84%.

With `ON=C1/C(=N\O)CC2(C/C1=N/O)OCCO2`, the caspase activation was 0.622%.

For the compound `O=C(c1cc2ccccc2o1)N1CCN(S(=O)(=O)c2ccc(Cl)s2)CC1`, the caspase activation was -0.105%.

Regarding `Cc1cc(C(C)(C)C)cc(S(=O)(=O)Nc2ccc(C(=O)O)cc2)c1C`, the caspase activation was -0.667%.

`CCC(C)(C)c1ccc(OCC(=O)N(C)C)c(C(C)(C)CC)c1`: the caspase activation is -0.559%.

For `COc1cccc(NC(=O)Cn2c3ccc(F)cc3c3nc4n(c(=O)c32)CCS4)c1`, the caspase activation was -1.98%.

Take `CCOc1ccc(NC(=O)CC2C(=O)N(c3ccccc3)C(=O)N2CCOC)cc1` (stereo not given): the caspase activation is 0.358%.

For the compound `O=C(Nc1nnc(C2=COCCO2)o1)c1ccc([N+](=O)[O-])s1`, the caspase activation is -4.99%.

On to `Cc1cc(-n2cnc(-c3cn(C)nc3C)n2)no1`, for which the caspase activation was 0.762%.

Take `COc1ccc(CNC(=O)CN2CCC(n3nnc4cc(F)ccc43)CC2)cc1`: the caspase activation is -0.421%.

Turning to `CCn1ncc(CNC(=O)C2(C)CC2(Br)Br)c1C` (stereo not given), the caspase activation was -0.282%.

For `NC(=O)COC(=O)c1cc(S(=O)(=O)N2CCN(c3ccccc3)CC2)ccc1Cl`, the caspase activation is 0.691%.

In the case of `Cc1ccc(-n2ncc3c2CC(C)(C)CC3NC(=O)CCc2cnn(C)c2)cc1` (stereo not given), the caspase activation was 0.222%.

For `COc1ccc(C2CC(=O)C=C(NCC3CCCO3)C2)cc1` (stereo not given), the caspase activation was 1.09%.

Turning to `CCOC(=O)CC1COCCN1C(=O)c1cc(COc2ccc(F)c(F)c2)on1` (stereo not given), the caspase activation was -0.113%.

As to `O=C1CC(Cc2ccccc2)C(=O)N1c1ccc(Cl)cn1` (stereo not given), the caspase activation was -0.386%.

Regarding `O=C(N/N=C/c1cccc(OCc2ccccc2)c1)c1ccc(Br)o1`, the caspase activation was 0.285%.

As to `CC(C)C[C@H](NC(=O)N1CC(=O)Nc2ccccc21)C(=O)N[C@H](Cc1ccccc1)C(=O)O`, the caspase activation is 0.252%.

As for `CCOC(=O)c1c(NC(=O)CCCN2CCOCC2)sc2c1CC(C)(C)OC2`, the caspase activation was -0.683%.

Consider `COCCNc1ccc(-c2n[nH]c(=O)c3ccccc23)cc1[N+](=O)[O-]`, for which the caspase activation was -1.33%.

For the compound `CCC1(C(=O)c2ccccc2)C(c2cccc([N+](=O)[O-])c2)C1(C(=O)OC)C(=O)OC` (stereo not given), the caspase activation is -0.612%.

In the case of `CC(C)n1cnc2c(NCc3ccccc3)cc(N[C@@H](CO)Cc3ccccc3)cc21`, the caspase activation is -2.12%.

Regarding `Cc1ccc(CNC(=O)C2CCCN2C(=O)NCc2ccccc2)cc1` (stereo not given), the caspase activation was 0.299%.

Consider `COc1cc(/C=C/C(=O)OCC(=O)c2ccccc2)cc(OC)c1OC`, for which the caspase activation is 0.0945%.

Take `O=C(NCc1ccco1)c1ccc([N+](=O)[O-])cc1Cl`: the caspase activation was 1.19%.

Consider `CC[N+](C)(CC)CCC[n+]1c(-c2ccccc2)c2cc(N)ccc2c2ccc(N)cc21`, for which the caspase activation was 2.85%.

As to `NC(=O)C1CCCN(CC(=O)N2CCN(c3ccccc3)CC2)C1` (stereo not given), the caspase activation is -0.0385%.

In the case of `CC1(C)COC(c2cccn2Cc2ccccc2Cl)=N1`, the caspase activation was -0.0448%.

For `COc1cc(C(=O)NC2CCN(Cc3ccccc3)CC2)cc(Cl)c1OC(C)C`, the caspase activation is -0.406%.

Regarding `CC(NC(=S)Nc1ccccc1)C1COc2ccccc2O1` (stereo not given), the caspase activation is -0.247%.

In the case of `CCOC(=O)C(NC(=O)CC(C)C)(Nc1sc2c(c1C(N)=O)CCCC2)C(F)(F)F` (stereo not given), the caspase activation is 0.722%.

Turning to `O=C(O)CC1S/C(=N\N=C/c2ccccc2O)N(c2ccc(O)cc2)C1=O` (stereo not given), the caspase activation was 0.687%.

With `Cc1ccc(/C=C/C(=O)OCC(=O)NCc2ccc(Cl)cc2)o1`, the caspase activation is -0.527%.

`CC(=O)C(C)n1cnc2scc(-c3ccc(C)cc3)c2c1=O` (stereo not given): the caspase activation was 0.409%.

`COc1ccc(N2C(=O)/C(=C\c3ccco3)N=C2SCC(N)=O)cc1Cl`: the caspase activation was -0.66%.

As for `Cc1cc(NC(=O)CSc2nnc(-c3ccco3)n2N)no1`, the caspase activation was -0.817%.

For the compound `C#CCOCCOCCOCCNc1nc(N2CCN(C(=O)[C@H](CCCN=C(N)N)n3cc(C(N)[C@@H](C)CC)nn3)CC2)nc(N2CCN(C(=O)[C@H](CO)n3cc([C@@H](N)C(C)C)nn3)CC2)n1` (stereo not given in full), the caspase activation is 0.85%.

Consider `COc1cc(C2C(N3C(=O)c4ccccc4C3=O)C(=O)N2c2ccc(C)c(C)c2)cc(OC)c1OC` (stereo not given), for which the caspase activation is 0.266%.

With `COc1cc(-c2nnc(NC(=O)C3=COCCO3)o2)cc(OC)c1OC`, the caspase activation is 0.457%.

On to `Cn1c(C(=O)O)ccc1S(=O)(=O)N(Cc1ccccc1)Cc1ccccc1`, for which the caspase activation was -0.442%.

Take `CCOC(=O)CSc1nc(C)cc2c1C(=O)OC2`: the caspase activation is 0.711%.

For the compound `Cc1cc(NC(=O)CSc2nc3ccccc3n2CC(C)C)no1`, the caspase activation is 0.633%.

Consider `CCCN(c1ccc(C)cc1)c1nc(=O)c2cccnc2s1`, for which the caspase activation was 0.23%.

As for `CC(=O)Nc1ccc(Sc2ccccc2C(=O)N2CCCC2)cn1`, the caspase activation was 0.126%.

Take `Cc1ccc(S(=O)(=O)N(CC(O)CN2C(=O)NC(C)(C)C2=O)c2cccc([N+](=O)[O-])c2)cc1` (stereo not given): the caspase activation is 0.0755%.

For `C=CCC1(C#N)C(=S)NC(C)=C(C(=O)OCC)C1c1ccccc1` (stereo not given), the caspase activation was 0.0109%.

As to `N#Cc1c(-c2ccc(F)cc2)cc(C2CC2)nc1SCC(=O)c1cccs1`, the caspase activation is -0.105%.

With `Cc1cc(=O)[nH]c(S)c1C#N`, the caspase activation was 0.51%.

Regarding `O=C(NNS(=O)(=O)c1c(F)cc(F)c(Cl)c1F)C12CC3CC(CC(C3)C1)C2`, the caspase activation is 0.494%.

Turning to `CC(C)(O)C#Cc1ncc(C(F)(F)F)cc1Cl`, the caspase activation is 0.0403%.

For `CCOC(=O)c1c(-c2cccc(N)c2)cn2ccccc12`, the caspase activation is 0.104%.

For `CC1=C(C(N)=O)C(c2sccc2C)n2nnnc2N1` (stereo not given), the caspase activation is -0.851%.

Consider `COc1cc(SC#N)ccc1N=Cc1c(C)[nH]n(-c2ccc(C)cc2)c1=O`, for which the caspase activation was 11.1% (active).

For the compound `Cn1c(CCCOc2ccc(Cl)cc2Cl)n[nH]c1=S`, the caspase activation was -0.629%.

As for `CCOC(=O)CSC1=N/C(=C/c2ccc(-n3cncn3)cc2)C(=O)N1C(C)=O`, the caspase activation is 8.99% (active).

For the compound `CSCC[C@H](NC(=O)NCCc1ccc(F)cc1)C(=O)O`, the caspase activation is 0.319%.

In the case of `Cc1ccc(-n2[nH]c(C)c(/C=N/NC(=O)c3cccc([N+](=O)[O-])c3)c2=O)cc1C`, the caspase activation is -4.49%.

As for `O=C(COc1ccc([N+](=O)[O-])cc1Cl)Nc1ccc2[nH]c(=O)[nH]c2c1`, the caspase activation was -0.19%.

Consider `CC(C)(C)N(Cc1ccccc1)C(=O)COC(=O)CCc1c[nH]c2ccccc12`, for which the caspase activation was -1%.

Consider `Cc1[nH]n(-c2ccccc2)c(=O)c1/C=N/NC(=O)c1ccoc1C`, for which the caspase activation was -3.41%.

Consider `COc1ccc(C(=O)NCCSc2ccccc2C)cc1`, for which the caspase activation was -1.26%.

For the compound `Cc1cccc(N2CC(C(=O)Nc3ccccc3N3CCCC3)CC2=O)c1C` (stereo not given), the caspase activation was -0.198%.

For `Cc1ccc(N/N=C2\COC(C)(C)CC2=O)cc1`, the caspase activation was 0.0616%.

`Cc1cc(C)n(S(=O)(=O)c2cccc([N+](=O)[O-])c2)n1`: the caspase activation was 0.962%.

`CCOC(=O)c1sc(N)c(C#N)c1COC(=O)C1=COCCO1`: the caspase activation was 0.458%.

For the compound `COc1ccccc1CNC(=O)CCCNS(=O)(=O)c1cccc2nsnc12`, the caspase activation is 0.433%.

`CCC(C)NC(=O)N[C@@H](CCSC)C(=O)O` (stereo not given in full): the caspase activation was 0.604%.

For `O=C(NCc1ccccc1)C1CCCN(c2nc3ccsc3c(=O)s2)C1` (stereo not given), the caspase activation was -0.382%.

For the compound `CC(=O)Nc1cccc(NC(=O)c2ccc3c(c2)CCN3S(C)(=O)=O)c1`, the caspase activation was 0.604%.

As to `CN1CCN(CC(=O)C23CC4CC(CC(C4)C2)C3)CC1`, the caspase activation is -0.618%.

Turning to `O=C1c2ccccc2NC(c2ccccn2)N1NS(=O)(=O)c1ccccc1` (stereo not given), the caspase activation is 1.93%.

For the compound `CC(NCC(=O)Nc1ccccc1C(=O)NC1CC1)c1ccccc1Cl` (stereo not given), the caspase activation is 0.355%.

On to `C#CCOCCOCCOCCNc1nc(N2CCN(C(=O)C([C@@H](C)O)n3cc([C@@H](N)CCCCN)nn3)CC2)nc(N2CCN(C(=O)[C@H](CCCCN)n3cc(CN)nn3)CC2)n1` (stereo not given in full), for which the caspase activation is 0.837%.

For `COC(=O)[C@H]1Cc2cnoc2C[C@]1(C)C(=O)O`, the caspase activation is -0.157%.

As to `COC(=O)C(=Nc1ccccc1)/C(C(=O)C(=O)N(C)c1ccccc1)=C(\O)c1ccc(Cl)cc1`, the caspase activation is -1%.

For `COc1ccc(C[C@H]2CN3C(=NC[C@H]3C)N2CCNC(=O)CCC2CCCCC2)cc1`, the caspase activation was 0.277%.

Consider `O=C1Nc2c(Br)cc(Br)cc2C1(O)N1CCOCC1` (stereo not given), for which the caspase activation was -1.16%.

Turning to `CCCS(=O)(=O)N1CCN=C1SCc1cccc(F)c1`, the caspase activation is -0.156%.

As for `COCCCNC(=O)C1CCN(c2ccc(N3CCOCC3)nn2)CC1`, the caspase activation is 0.283%.

Take `OCCC1CN(Cc2cnc(-c3ccccc3)s2)CCN1CCc1ccccc1` (stereo not given): the caspase activation was 0.493%.
